Records with an inconclusive call do not appear. Entries that show only a call come without a potency. Values without a mark were called inactive. Calls of active or inactive are those of the source. The call rests on the fitted dose curve; in most records, active means well fitted curve in the direction sought with a large enough effect; inconclusive means small, poorly fitted or top-dose-only effect, or another doubt; inactive means no such curve, though single readings can be large; an effect the other way counts as inactive or inconclusive.
Tests used:
[1] = target: Rap guanine nucleotide exchange factor 3 (Homo sapiens) (UniProt O95398); experiment: Confirmatory qHTS for agonist of cAMP-regulated guanine nucleotide exchange factor 3 (EPAC1) (AID 1645881);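 further: EPAC1 catalysed release of BODIPY-GDP from Rap1B seen as fluorescence loss; nearly all actives have a fitted effect of over 75% in size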
[2] = target: Rap guanine nucleotide exchange factor 4 (Homo sapiens) (UniProt Q8WZA2); experiment: Confirmatory qHTS for agonist of cAMP-regulated guanine nucleotide exchange factor 4 (EPAC2) (AID 1645884);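 further: nucleotide exchange releases bodipy-GDP from Rap1 and this lowers its fluorescence; nearly all actives have a fitted effect of over 65% in size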
[3] = target: Rap guanine nucleotide exchange factor 4 (Homo sapiens) (UniProt Q8WZA2); experiment: Confirmatory qHTS for antagonist of cAMP-regulated guanine nucleotide exchange factor 4 (EPAC2) (AID 1645885); further: nearly all actives have a fitted effect of over 25% in size; further: potency means the concentration at half of the fitted maximal effect
[4] = target: Rap guanine nucleotide exchange factor 3 (Homo sapiens) (UniProt O95398); experiment: Counterscreen qHTS for antagonist of cAMP-regulated guanine nucleotide exchange factor 3 (EPAC1) (AID 1645888);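 further: fluorescence loss as bound BODIPY-GDP is released from Rap1B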
Procedure, shortened: (§1)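 Measured: fluorescence of BODIPY-GDP bound to Rap1B, which falls as exchange proceeds. Conditions include 50 uM competing GDP, 5 and 30 min reads, and a later cAMP challenge for antagonist detection.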

[5] = target: Rap guanine nucleotide exchange factor 3 (Homo sapiens) (UniProt O95398); experiment: Counterscreen qHTS for agonist of cAMP-regulated guanine nucleotide exchange factor 3 (EPAC1) (AID 1645889); further: nearly all actives have a fitted effect of over 40% in size; further: potency means the concentration at half of the fitted maximal effect
Procedure, shortened: as §1

Rap guanine nucleotide exchange factor 4 (Homo sapiens), sequence (Q8WZA2 whole entry, looked up): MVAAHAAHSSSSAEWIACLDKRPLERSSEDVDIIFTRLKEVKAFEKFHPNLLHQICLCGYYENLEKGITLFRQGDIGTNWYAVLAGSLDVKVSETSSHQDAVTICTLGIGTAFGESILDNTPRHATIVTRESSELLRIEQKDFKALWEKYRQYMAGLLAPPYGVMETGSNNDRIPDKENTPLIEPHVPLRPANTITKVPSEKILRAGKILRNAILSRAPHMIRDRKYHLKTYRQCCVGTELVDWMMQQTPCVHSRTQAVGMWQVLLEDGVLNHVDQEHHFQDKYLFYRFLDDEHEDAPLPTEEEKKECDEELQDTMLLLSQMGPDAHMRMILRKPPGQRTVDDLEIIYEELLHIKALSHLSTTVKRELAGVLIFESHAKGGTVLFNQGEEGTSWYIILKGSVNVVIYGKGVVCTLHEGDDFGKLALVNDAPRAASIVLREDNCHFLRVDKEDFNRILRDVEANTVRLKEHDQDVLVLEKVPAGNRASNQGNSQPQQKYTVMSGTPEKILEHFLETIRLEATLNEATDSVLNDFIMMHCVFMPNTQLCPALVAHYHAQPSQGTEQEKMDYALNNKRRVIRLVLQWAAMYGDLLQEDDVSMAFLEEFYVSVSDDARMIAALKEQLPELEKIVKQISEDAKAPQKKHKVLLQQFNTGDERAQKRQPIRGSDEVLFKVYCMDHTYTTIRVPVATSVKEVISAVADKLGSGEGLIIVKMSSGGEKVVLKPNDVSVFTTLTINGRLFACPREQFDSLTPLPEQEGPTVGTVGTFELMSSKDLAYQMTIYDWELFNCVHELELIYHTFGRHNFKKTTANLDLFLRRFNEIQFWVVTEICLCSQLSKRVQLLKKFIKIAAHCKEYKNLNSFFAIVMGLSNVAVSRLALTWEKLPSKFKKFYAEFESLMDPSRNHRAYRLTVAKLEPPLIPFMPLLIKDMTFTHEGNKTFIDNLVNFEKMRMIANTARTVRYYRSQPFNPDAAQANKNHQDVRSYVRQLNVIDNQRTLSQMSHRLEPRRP
Rap guanine nucleotide exchange factor 3 (Homo sapiens), sequence (O95398 whole entry, looked up): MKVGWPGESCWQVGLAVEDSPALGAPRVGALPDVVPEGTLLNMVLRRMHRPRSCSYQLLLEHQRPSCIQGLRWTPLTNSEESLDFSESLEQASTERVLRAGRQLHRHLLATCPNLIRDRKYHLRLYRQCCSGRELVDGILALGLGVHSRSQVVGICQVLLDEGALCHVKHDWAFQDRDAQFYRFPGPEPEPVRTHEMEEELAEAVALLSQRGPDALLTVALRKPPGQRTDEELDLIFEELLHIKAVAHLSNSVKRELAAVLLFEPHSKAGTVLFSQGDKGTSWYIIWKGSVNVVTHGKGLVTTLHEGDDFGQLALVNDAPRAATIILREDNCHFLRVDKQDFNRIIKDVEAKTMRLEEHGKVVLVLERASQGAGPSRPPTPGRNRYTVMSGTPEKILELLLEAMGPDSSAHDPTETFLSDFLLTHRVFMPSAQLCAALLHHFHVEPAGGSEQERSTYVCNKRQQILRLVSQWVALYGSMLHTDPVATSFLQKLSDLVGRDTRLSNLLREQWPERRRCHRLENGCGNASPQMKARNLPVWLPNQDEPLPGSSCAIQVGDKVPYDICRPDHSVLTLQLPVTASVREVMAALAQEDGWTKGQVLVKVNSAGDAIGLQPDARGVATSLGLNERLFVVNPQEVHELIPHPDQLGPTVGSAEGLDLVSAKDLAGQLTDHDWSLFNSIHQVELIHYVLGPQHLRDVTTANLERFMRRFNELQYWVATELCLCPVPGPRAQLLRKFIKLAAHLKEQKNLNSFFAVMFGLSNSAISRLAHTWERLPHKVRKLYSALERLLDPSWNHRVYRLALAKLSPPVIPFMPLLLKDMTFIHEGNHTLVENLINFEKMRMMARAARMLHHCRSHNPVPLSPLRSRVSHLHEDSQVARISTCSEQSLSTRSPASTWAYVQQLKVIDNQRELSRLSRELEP

## CC(C)(C)n1nc(Cc2cccc3ccccc23)c(C#N)c1N
[1]
  Potency: inactive
[2]
  Potency: inactive
[3]
  Potency: inactive
[4]
  Potency: inactive
[5]
  Potency: inactive

## CCOC(=O)N1CCC(Nc2nc3ccccc3n3cnnc23)CC1
[1]
  Potency: inactive
[2]
  activation: 3.86% [at 17.1 µM, percent relative to cAMP agonist control]
[3]
  Potency: inactive
[4]
  activity change, negative = inhibition: -12.2% [at 30.8 µM]
[5]
  activation: 4.26% [at 30.8 µM]

## CC1CCCN(c2nc3ccccc3nc2C(C#N)S(=O)(=O)c2ccccc2)C1 (stereo not given)
[1]
  Potency: inactive
[2]
  Potency: inactive
[3]
  Potency: inactive
[4]
  Potency: inactive
[5]
  Potency: 22.4 µM (active)

## COc1ccc2c(c1)c(=O)oc1c(C)c(OCc3cc(C(=O)O)oc3C)ccc12
[1]
  Potency: inactive
[2]
  Potency: inactive
[3]
  Potency: inactive
[4]
  Potency: inactive
[5]
  Potency: inactive

## CCc1cc(C(=O)N=Nc2c(O)[nH]c3ccc([N+](=O)[O-])cc23)c2ccccc2n1
[1]
  Potency: inactive
[2]
  Potency: inactive
[3]
  Potency: inactive
[4]
  Potency: inactive
[5]
  Potency: inactive

## CC(C)Cn1nc(NS(=O)(=O)c2cccc3nonc23)c2cc3ccccc3nc21
[1]
  Potency: inactive
[2]
  Potency: inactive
[3]
  Potency: inactive
[4]
  Potency: inactive
[5]
  Potency: inactive

## CCOC(=O)Cc1nn(Cc2ccc(Cl)cc2)c(=O)c2ccccc12
[1]
  Potency: inactive
[2]
  Potency: inactive
[3]
  Potency: inactive
[4]
  Potency: inactive
[5]
  Potency: inactive

## CCOC(=O)C(C)Sc1nc(-c2ccco2)cc(C(F)(F)F)c1C#N (stereo not given)
[1]
  Potency: inactive
[2]
  activation: 0.901% [at 17.1 µM, percent relative to cAMP agonist control]
[3]
  Potency: inactive
[4]
  activity change, negative = inhibition: -10.8% [at 30.8 µM]
[5]
  activation: 0.691% [at 30.8 µM]

## C=CCc1ccccc1OCCSc1nc(-c2ccccc2F)nc2cc(=O)[nH]n12
[1]
  Potency: inactive
[2]
  Potency: inactive
[3]
  Potency: inactive
[4]
  Potency: inactive
[5]
  Potency: inactive

## Cc1ccccc1Cn1nnc2c(=O)[nH]c(C3CCCN(C(=O)c4ccc(C(C)(C)C)cc4)C3)nc21 (stereo not given)
[1]
  Potency: inactive
[2]
  Potency: inactive
[3]
  Potency: inactive
[4]
  Potency: inactive
[5]
  Potency: inactive

## O=C(Nc1cccc([N+](=O)[O-])c1)c1ccc2c(c1)C(=O)N(c1ccccn1)C2=O
[1]
  Potency: inactive
[2]
  activation: 10.8% [at 17.1 µM, percent relative to cAMP agonist control]
[3]
  Potency: inactive
[4]
  activity change, negative = inhibition: -7.46% [at 30.8 µM]
[5]
  activation: 12.1% [at 30.8 µM]

## CCN(C(=O)Cn1c(=O)oc2cc(Cl)ccc21)c1cccc(C(F)(F)F)c1
[1]
  Potency: inactive
[2]
  Potency: inactive
[3]
  Potency: inactive
[4]
  Potency: inactive
[5]
  Potency: inactive

## Brc1ccc(/C=N/Nc2nc3ccccc3o2)cc1
[1]
  Potency: inactive
[2]
  Potency: inactive
[3]
  Potency: inactive
[4]
  Potency: inactive
[5]
  Potency: inactive

## CC(C)C(=O)NC(c1ccccc1)c1cc([N+](=O)[O-])c2cccnc2c1O (stereo not given)
[1]
  Potency: inactive
[2]
  activation: 4.72% [at 17.1 µM, percent relative to cAMP agonist control]
[3]
  Potency: inactive
[4]
  activity change, negative = inhibition: -3.56% [at 30.8 µM]
[5]
  activation: 39.4% [at 30.8 µM]

## Cc1ccccc1CN(C)CC(=O)Nc1c(C)cccc1C(C)C
[1]
  Potency: inactive
[2]
  activation: 7.02% [at 17.1 µM, percent relative to cAMP agonist control]
[3]
  Potency: inactive
[4]
  activity change, negative = inhibition: -6.66% [at 30.8 µM]
[5]
  activation: -4.69% [at 30.8 µM]

## CCc1ccc(N(C(=O)c2csnn2)C(C(=O)NCc2ccccc2)c2ccco2)cc1 (stereo not given)
[1]
  Potency: inactive
[2]
  Potency: inactive
[3]
  Potency: 16.9 µM (active)
[4]
  Potency: inactive
[5]
  Potency: inactive

## Cc1cccc(NC(=O)CSCC(=O)N(C)CCOc2ccc(Cl)cc2)c1
[1]
  Potency: inactive
[2]
  Potency: inactive
[3]
  Potency: inactive
[4]
  Potency: inactive
[5]
  Potency: inactive

## CC1(Cc2ccccc2Cl)C(=O)Nc2c(Cl)cccc21 (stereo not given)
[1]
  Potency: inactive
[2]
  activation: 10% [at 17.1 µM, percent relative to cAMP agonist control]
[3]
  Potency: inactive
[4]
  activity change, negative = inhibition: -23.5% [at 30.8 µM]
[5]
  activation: 5.68% [at 30.8 µM]

## Clc1ccc(Cn2c(/C=C/c3ccco3)nc3ccccc32)cc1
[1]
  Potency: inactive
[2]
  Potency: inactive
[3]
  Potency: inactive
[4]
  Potency: inactive
[5]
  Potency: inactive

## O=[N+]([O-])c1cc2c(cc1CN1CCN(CCOCCO)CC1)OCO2
[1]
  Potency: inactive
[2]
  Potency: inactive
[3]
  Potency: inactive
[4]
  Potency: inactive
[5]
  Potency: inactive

## CCOc1cc(/C=C2/SC(=S)N(CC(=O)O)C2=O)ccc1OC(=O)c1cccs1
[1]
  Potency: inactive
[2]
  Potency: inactive
[3]
  Potency: inactive
[4]
  Potency: inactive
[5]
  Potency: inactive

## CCN(c1ccc(NC(=O)CCc2nc3sc4c(c3c(=O)[nH]2)CCCC4)cc1)C(C)C
[1]
  Potency: inactive
[2]
  activation: -1.91% [at 17.1 µM, percent relative to cAMP agonist control]
[3]
  Potency: inactive
[4]
  activity change, negative = inhibition: -10.9% [at 30.8 µM]
[5]
  activation: 2.05% [at 30.8 µM]

## Clc1ccc(CON/C=N/c2ncnc3sccc23)cc1
[1]
  Potency: inactive
[2]
  activation: 8% [at 17.1 µM, percent relative to cAMP agonist control]
[3]
  Potency: inactive
[4]
  activity change, negative = inhibition: -10% [at 30.8 µM]
[5]
  activation: 11.3% [at 30.8 µM]

## CC1CCc2[nH]c3ccc(C(=O)N4CCCC(C(F)(F)F)C4)cc3c2C1 (stereo not given)
[1]
  Potency: inactive
[2]
  Potency: inactive
[3]
  Potency: inactive
[4]
  Potency: inactive
[5]
  Potency: inactive

## Cn1cc(S(=O)(=O)Nc2cccc(F)c2)c(=O)n(C)c1=O
[1]
  Potency: inactive
[2]
  activation: 0% [at 17.1 µM, percent relative to cAMP agonist control]
[3]
  Potency: inactive
[4]
  activity change, negative = inhibition: -13.5% [at 30.8 µM]
[5]
  activation: -7.11% [at 30.8 µM]

## O=[N+]([O-])c1cc(CN2CCN(c3cccc(C(F)(F)F)c3)CC2)c2cccnc2c1O
[1]
  Potency: inactive
[2]
  Potency: inactive
[3]
  Potency: inactive
[4]
  Potency: inactive
[5]
  Potency: inactive

## CCOCc1nnc(NC(=O)C2c3ccccc3Oc3ccccc32)s1
[1]
  Potency: inactive
[2]
  Potency: inactive
[3]
  Potency: 67.5 µM (active)
[4]
  Potency: inactive
[5]
  Potency: inactive

## NNc1cccc(C=Cc2ccccc2)cc1=O
[1]
  Potency: inactive
[2]
  activation: 0.393% [at 17.1 µM, percent relative to cAMP agonist control]
[3]
  Potency: inactive
[4]
  activity change, negative = inhibition: -9.39% [at 30.8 µM]
[5]
  activation: 27.5% [at 30.8 µM]

## OC(c1cc(F)cc(Cl)c1)c1ncc(-c2cccc(C(F)(F)F)c2)[nH]1 (stereo not given)
[1]
  Potency: inactive
[2]
  activation: -1.66% [at 17.1 µM, percent relative to cAMP agonist control]
[3]
  Potency: inactive
[4]
  activity change, negative = inhibition: -12% [at 30.8 µM]
[5]
  activation: 19.7% [at 30.8 µM]

## O=C(O)C(Cc1ccccc1)N1C(=O)/C(=C/c2cccs2)SC1=S (stereo not given)
[1]
  Potency: inactive
[2]
  Potency: inactive
[3]
  Potency: 75.7 µM (active)
[4]
  Potency: inactive
[5]
  Potency: inactive

## COc1ccc(NC(=O)CN2CCN(c3c(C)cc(C)cc3C)CC2)cc1
[1]
  Potency: inactive
[2]
  activation: 7.83% [at 17.1 µM, percent relative to cAMP agonist control]
[3]
  Potency: inactive
[4]
  activity change, negative = inhibition: 9.75% [at 30.8 µM]
[5]
  activation: 16.1% [at 30.8 µM]

## Cc1csc2c(=O)sc(NC(=O)c3cccs3)nc12
[1]
  Potency: inactive
[2]
  Potency: inactive
[3]
  Potency: inactive
[4]
  Potency: inactive
[5]
  Potency: inactive

## COc1ccc(/C=N\Nc2ccc([N+](=O)[O-])cc2)c(C(=O)O)c1OC
[1]
  Potency: inactive
[2]
  Potency: inactive
[3]
  Potency: inactive
[4]
  Potency: inactive
[5]
  Potency: inactive

## Cc1cc(Br)cc(Cl)c1OC(=O)c1ccncc1
[1]
  Potency: inactive
[2]
  Potency: inactive
[3]
  Potency: 37.9 µM (active)
[4]
  Potency: inactive
[5]
  Potency: inactive

## CCc1cccc(NC(=O)COC(=O)/C=C/c2cccs2)c1
[1]
  Potency: inactive
[2]
  Potency: inactive
[3]
  Potency: inactive
[4]
  Potency: inactive
[5]
  Potency: inactive

## Cn1c(=O)c2c(SCc3cccnc3)nc(CC(C)(C)C)nc2n(C)c1=O
[1]
  Potency: inactive
[2]
  activation: 6.82% [at 17.1 µM, percent relative to cAMP agonist control]
[3]
  Potency: inactive
[4]
  activity change, negative = inhibition: -15.2% [at 30.8 µM]
[5]
  activation: 9.84% [at 30.8 µM]

## C#Cc1ccc([C@@H]2C=C(C(=O)NCc3ccccc3)O[C@H](OCc3ccc(CO)cc3)C2)cc1
[1]
  Potency: inactive
[2]
  Potency: inactive
[3]
  Potency: inactive
[4]
  Potency: inactive
[5]
  Potency: inactive

## CC1(Cc2ccc(OC(F)(F)F)cc2)C(=O)Nc2ccc(OC(F)(F)F)cc21 (stereo not given)
[1]
  Potency: inactive
[2]
  activation: -11.8% [at 17.1 µM, percent relative to cAMP agonist control]
[3]
  Potency: inactive
[4]
  activity change, negative = inhibition: -17.3% [at 30.8 µM]
[5]
  activation: 35.9% [at 30.8 µM]

## COc1ccc(OC)c(N2C(=O)[C@@H]3C(c4ccccc4Cl)=NO[C@@H]3C2=O)c1
[1]
  Potency: inactive
[2]
  Potency: inactive
[3]
  Potency: 6.01 µM (active)
[4]
  Potency: inactive
[5]
  Potency: inactive

## CCOC(=O)Cc1csc(NC(=O)COc2ccc3ccccc3c2)n1
[1]
  Potency: inactive
[2]
  activation: 9.25% [at 17.1 µM, percent relative to cAMP agonist control]
[3]
  Potency: inactive
[4]
  activity change, negative = inhibition: 5.57% [at 30.8 µM]
[5]
  activation: 21.1% [at 30.8 µM]

## COc1cccc2sc(N(CCCN(C)C)C(=O)C(c3ccccc3)c3ccccc3)nc12
[1]
  Potency: inactive
[2]
  activation: 7.29% [at 17.1 µM, percent relative to cAMP agonist control]
[3]
  Potency: inactive
[4]
  activity change, negative = inhibition: -0.182% [at 30.8 µM]
[5]
  activation: 23.9% [at 30.8 µM]

## CNC(=S)N1CCc2cc(OC)c(OC)cc2C1COc1ccc(F)cc1 (stereo not given)
[1]
  Potency: inactive
[2]
  activation: 0% [at 17.1 µM, percent relative to cAMP agonist control]
[3]
  Potency: inactive
[4]
  activity change, negative = inhibition: -1.54% [at 30.8 µM]
[5]
  activation: 46.8% [at 30.8 µM]

Reference: PubChem BioAssay (NCATS)
